This note sets out measurements from PubChem BioAssay (NCATS).

Assay [1] in a line: Quantitative High-Throughput drug screen in 47 multiple myeloma cell lines against the NCATS MIPE library collection: FR4_PLB cell viability assay (AID 1918924; further: nearly all actives have a fitted effect of over 35% in size; further: potency means the concentration at half of the fitted maximal effect). A digest of the protocol:
(§1)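 Luminescent ATP measurement with CellTiter-Glo gives viability, scaled between DMSO-only wells (100%) and media-only wells (0%). Cells, 500 per well, faced library compounds for 48 hours at 37C.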

Assay [2] in a line: Quantitative High-Throughput drug screen in 47 multiple myeloma cell lines against the NCATS MIPE library collection: Delta47_JCRB cell viability assay (AID 1918925; further: nearly all actives have a fitted effect of over 45% in size; further: potency means the concentration at half of the fitted maximal effect). A digest of the protocol: (§2)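 Relative luminescence from CellTiter-Glo served as the viability signal, referenced to DMSO-treated (100%) and cell-free medium (0%) controls. Treatment lasted 48 hours at 37C with 500 cells per well.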

Assay [3] can be described thus: Quantitative High-Throughput drug screen in 47 multiple myeloma cell lines against the NCATS MIPE library collection: AMO1_DSMZ cell viability assay (AID 1918927; further: nearly all actives have a fitted effect of over 30% in size; further: potency means the concentration at half of the fitted maximal effect). A digest of the protocol: as §2
Assay [4] is described as follows: Quantitative High-Throughput drug screen in 47 multiple myeloma cell lines against the NCATS MIPE library collection: ARP1_JJKsccF8 cell viability assay (AID 1918928; further: nearly all actives have a fitted effect of over 40% in size; further: potency means the concentration at half of the fitted maximal effect). A digest of the protocol:
(§3)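 Myeloma cells at 500 per well in 1536-well format treated with MIPE 4.0 library by pin transfer for 48 h at 37C, 5% CO2. Viability from ATP luminescence (CellTiter-Glo), normalized to DMSO (100%) and media-only (0%) wells.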

Assay [5] is described as follows: Quantitative High-Throughput drug screen in 47 multiple myeloma cell lines against the NCATS MIPE library collection: ARD_JJKsccE7 cell viability assay (AID 1918929; further: potency means the concentration at half of the fitted maximal effect). A digest of the protocol:
as §2

A short description of assay [6]: Quantitative High-Throughput drug screen in 47 multiple myeloma cell lines against the NCATS MIPE library collection: KMM1_JCRB cell viability assay (AID 1918960). Further: nearly all actives have a fitted effect of over 30% in size. Further: potency means the concentration at half of the fitted maximal effect. An outline of the steps: as §3
Assay [7] can be described thus: Quantitative High-Throughput drug screen in 47 multiple myeloma cell lines against the NCATS MIPE library collection: KHM11_PLB cell viability assay (AID 1918962). Further: nearly all actives have a fitted effect of over 35% in size. Further: potency means the concentration at half of the fitted maximal effect. An outline of the steps:
as §1

Assay [8] can be described thus: Quantitative High-Throughput drug screen in 47 multiple myeloma cell lines against the NCATS MIPE library collection: INA6_PLB cell viability assay (AID 1918965; further: nearly all actives have a fitted effect of over 55% in size; further: potency means the concentration at half of the fitted maximal effect). An outline of the steps: (§4)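 Steps: seed 500 cells per well; pin-transfer MIPE 4.0 library; incubate 48 h at 37C, 5% CO2, humidified; add CellTiter-Glo, 5 min room temperature; read luminescence.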
Assay [9] in a line: Quantitative High-Throughput drug screen in 47 multiple myeloma cell lines against the NCATS MIPE library collection: JJN3_DSMZ cell viability assay (AID 1918966; further: potency means the concentration at half of the fitted maximal effect; nearly all actives have a fitted effect of over 50% in size). An outline of the steps:
as §2

The nature of assay [10]: Quantitative High-Throughput drug screen in 47 multiple myeloma cell lines against the NCATS MIPE library collection: Karpas25_ECACC cell viability assay (AID 1918968; further: nearly all actives have a fitted effect of over 35% in size; further: potency means the concentration at half of the fitted maximal effect). An outline of the steps:
as §2

Assay [11] can be described thus: Quantitative High-Throughput drug screen in 47 multiple myeloma cell lines against the NCATS MIPE library collection: KMS27_JCRB cell viability assay (AID 1918970). Further: nearly all actives have a fitted effect of over 30% in size. Further: potency means the concentration at half of the fitted maximal effect. The following applies: KMS27 myeloma cells, CellTiter-Glo ATP viability, 48 h; viability (% of DMSO): at 45.8 µM (top of the series). An outline of the steps: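 Viability inhibition screen, 48 h compound exposure, luminescent ATP read-out.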
In general terms: ATP-based viability assays read luminescence as a measure of living cells.

Assay [12] is described as follows: Quantitative High-Throughput drug screen in 47 multiple myeloma cell lines against the NCATS MIPE library collection: KMS12BM_JCRB cell viability assay (AID 1918971). Further: nearly all actives have a fitted effect of over 35% in size. Further: potency means the concentration at half of the fitted maximal effect. An outline of the steps: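 Inhibition of cell viability is measured here. Each line was plated at 500 cells per well, treated with MIPE 4.0 drugs, kept 48 hours at 37C, then assayed for ATP content by CellTiter-Glo luminescence.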

Assay [13] in a line: Quantitative High-Throughput drug screen in 47 multiple myeloma cell lines against the NCATS MIPE library collection: Karpas620_DSMZ cell viability assay (AID 1918959). Further: nearly all actives have a fitted effect of over 30% in size. Further: potency means the concentration at half of the fitted maximal effect. A digest of the protocol:
as §1

Assay [14] can be described thus: Quantitative High-Throughput drug screen in 47 multiple myeloma cell lines against the NCATS MIPE library collection: JIM3_ECACC cell viability assay (AID 1918963; further: nearly all actives have a fitted effect of over 35% in size; further: potency means the concentration at half of the fitted maximal effect). A digest of the protocol: as §1
A short description of assay [15]: Quantitative High-Throughput drug screen in 47 multiple myeloma cell lines against the NCATS MIPE library collection: EJM_DSMZ cell viability assay (AID 1918926; further: nearly all actives have a fitted effect of over 30% in size). An outline of the steps: as §2
The nature of assay [16]: Quantitative High-Throughput drug screen in 47 multiple myeloma cell lines against the NCATS MIPE library collection: JIM1_ECACC cell viability assay (AID 1918964; further: potency means the concentration at half of the fitted maximal effect). A digest of the protocol: as §2
Assay [17] in a line: Quantitative High-Throughput drug screen in 47 multiple myeloma cell lines against the NCATS MIPE library collection: H1112_PLB cell viability assay (AID 1918967; further: nearly all actives have a fitted effect of over 30% in size; further: potency means the concentration at half of the fitted maximal effect). An outline of the steps: as §2
The nature of assay [18]: Quantitative High-Throughput drug screen in 47 multiple myeloma cell lines against the NCATS MIPE library collection: Karpas417_ECACC cell viability assay (AID 1918961). Further: potency means the concentration at half of the fitted maximal effect. Conditions: Karpas417 myeloma viability, CellTiter-Glo ATP luminescence, 48 h; viability (% of DMSO): at 45.8 µM (top of the series). An outline of the steps:
as §4

Structures are written as SMILES. Results filed as inconclusive are left out. Activity calls are given as the source filed them. The call rests on the fitted dose curve; in most records, active means well fitted curve in the direction sought with a large enough effect; inconclusive means small, poorly fitted or top-dose-only effect, or another doubt; inactive means no such curve, though single readings can be large; an effect the other way counts as inactive or inconclusive.

As for `Cc1ccc(NC(=O)c2ccc(CN3CCN(C)CC3)cc2)cc1Nc1nc(-c2cccnc2)cs1`, the Potency is 20.9 µM (active) in assay [1]; 6.62 µM (active) in [2]; 18.7 µM (active) in assay [3]; 23.5 µM (active) in assay [4]; 23.5 µM (active) in assay [5]; 16.6 µM (active) in [6]. The Potency is 7.43 µM (active) in [7]; 5.26 µM (active) in assay [8]; 16.6 µM (active) in assay [9]; 5.9 µM (active) in assay [10]; 20.9 µM (active) in assay [11]; 23.5 µM (active) in assay [12].
For `N#CC(=C1Nc2ccccc2S1)c1ccnc(OCc2ccc(CN3CCOCC3)cc2)n1`, the Potency in [1] was 23.5 µM (active); in assay [2], 7.43 µM (active); in assay [3], 0.0332 µM (active); in assay [4] it was 23.5 µM (active); in assay [5] it was 0.105 µM (active); in [13], 0.0264 µM (active). The Potency in [6] was 0.0743 µM (active); in [14], 5.26 µM (active); in [8] it was 5.26 µM (active); in [9] it was 2.09 µM (active); in assay [10] it was 0.235 µM (active); in assay [11] it was 0.0264 µM (active). Also, the Potency in [12] is 26.4 µM (active).
Consider `C[C@@H](O)[C@H]1C(=O)N2C(C(=O)OCOC(=O)C(C)(C)C)=C(SC3CN(C4=NCCS4)C3)[C@H](C)[C@H]12`, for which the Potency entry in assay [1], in assay [2], in assay [15], in [4], in assay [13] and in [7] was “inactive” in each case. For the same compound, the Potency entry in assay [14], in assay [16], in assay [17] and in assay [12] was “inactive” in each case. For the same compound, in assay [9], the Potency was 16.6 µM (active).
For `COc1cccc(OC)c1-c1cc(C(=O)NC2(C(=O)O)C3CC4CC(C3)CC2C4)nn1-c1ccnc2cc(Cl)ccc12` (configuration not stated), the Potency entry in [1], in assay [2], in assay [15], in [3], in [5] and in assay [13] was “inactive” throughout. The Potency entry in assay [6], in assay [7], in assay [14], in assay [17], in assay [10] and in assay [11] was “inactive” throughout.
Consider `CCCCOCCOc1nc(-c2ccc(C(=O)O)c(F)c2)sc1C`, for which the Potency entry in [1], in [2], in assay [15], in assay [3], in assay [13] and in [6] was “inactive” each time. For the same compound, the Potency entry in assay [17] and in assay [11] was “inactive” each time. The Potency in assay [14] is 0.372 µM (active); in assay [12] it was 0.418 µM (active).
Take `O=C1C(CCC(O)c2ccc(F)cc2)C(c2ccc(O)cc2)N1c1ccc(F)cc1` (configuration not stated): the Potency entry in assay [1], in assay [2], in assay [15], in [3], in assay [4] and in [13] was “inactive” each time. Further, the Potency result in [16], in assay [8], in assay [17] and in assay [12] was “inactive” in each case.
On to `CNC(=O)[C@H](CC1=CN=C2C=CCC=C12)NC(=O)[C@@H](CC(=O)NO)CC(C)C`, for which the Potency entry in assay [1], in assay [4] and in [12] was “inactive” each time. Further, the Potency in [2] was 26.4 µM (active); in assay [3], 0.0743 µM (active); in [5] it was 0.118 µM (active); in assay [13] it was 0.0743 µM (active); in [6] it was 0.148 µM (active); in assay [18] it was 0.0209 µM (active). Moreover, the Potency is 26.4 µM (active) in [14]; 0.0833 µM (active) in assay [16]; 33.2 µM (active) in assay [8]; 14.8 µM (active) in [17]; 6.62 µM (active) in assay [10].
